# Sa growth 42C: S. aureus growth inhibition at 42 and 30 °C, primary screen, LtaS inhibitor project, RN4220, two temperatures. OD600, 20 h, 42 °C; stronger effect = lower value. relative growth, % (test concentration not listed). 170,000 compounds, 0.53% hits. AID 720641, 2013;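 active means relative growth at most 50% at the other temperature and 20+ points below 30 °C, or under 10% at both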
# Sa helicase inh: inhibitors of S. aureus replicative helicase, primary screen, biochemical, fluorescence unwinding readout; purified S. aureus helicase, fluorescence unwinding assay; replicative DNA helicase (DnaC/DnaB), Staphylococcus aureus; AID 485395, 2010; 120,000 compounds, 0.05% hits; inhibition, % (no concentration beside the values); in the data active means inhibition above about 25%, passing the limit was not always enough;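 further: 0% = mean of negative control wells and 100% = mean of positive control wells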
# Active calls of the source: *; / = no result shown; ! = a repeat was not active. Shown is part of a subset that was picked to be rich in hits.
SMILES,Sa growth 42C,Sa helicase inh
CC1COc2c(F)c(F)cc3c(=O)c(C(=O)O)cn1c23 (configuration not stated),/,18.0
CCOC(=O)c1cccc2c1-c1ccccc1C2=O,81.8,/
CN1CCC(N(C)Cn2ncn(-c3ccccc3)c2=S)CC1,87.9,3.0
C=C(C)C1Cc2cc3ccc(=O)oc3cc2O1 (configuration not stated),102.7,1.0
Nc1ncc(Cc2cccc(Cl)c2)s1,110.6,10.0
O=C(O)Cc1nc2ccccc2s1,-0.3*,-18.0
O=C(O)CCCc1nc2ccccc2s1,97.2,6.0
CS(=O)(=O)c1ncc(Cl)c(C(=O)N2CCN(c3cccc(Cl)c3)CC2)n1,64.5,/
CCOC(=O)CS(=O)(=O)c1nc2c(c(C(F)(F)F)n1)CCc1ccccc1-2,74.9,-8.0
O=C(Nc1cc(Cl)cc(Cl)c1)C1CC1,78.8,/
Cc1cc2ncc(-c3ccccc3)nc2cc1C,104.4,-16.0
Cc1ccc2cccc(OC(=O)c3ccccc3F)c2n1,/,19.0
COc1ccc(-c2nsc(NC(=O)C(C)Oc3ccc(Cl)c(C)c3)n2)cc1 (configuration not stated),83.5,/
COc1cc(OC)cc(-c2nnc(NC(=O)c3ccc(S(=O)(=O)N4COCC4(C)C)cc3)o2)c1,1.0*,9.0
S=c1[nH]nc(-c2ccc3c(c2)OCO3)o1,35.9*,8.0
O=C(/C=C/c1ccc(Br)o1)OCC(=O)N1CCCc2ccccc21,115.8,1.0
O=C(CCCC1CCCCC1)Nc1ccncc1,40.5,11.0
CCCCN1C(C(=O)c2ccccc2)=C(OC(C)=O)c2ccccc2S1(=O)=O,-0.5*,/
COc1cccc(C(=O)NC2=NC(c3ccccc3Cl)CC(=O)N2)c1 (configuration not stated),104.3,-26.0
COc1cc(OC)cc(-c2nnc(NC(=O)c3ccc(S(=O)(=O)N(C)c4ccccc4)cc3)o2)c1,-0.1*,4.0
CCCCN(C(=O)c1cccs1)c1nnc(-c2cc(OC)cc(OC)c2)s1,101.1,12.0
CC1CCN(S(=O)(=O)c2ccc(NC(=O)Nc3ccccc3)cc2)CC1,31.5*,2.0
Cc1cc(N=NC(=O)c2ccccc2)ccc1O,0.6*,22.0
N#Cc1ccc2c(c1)nc1c3ccc4c5c(ccc(c(=O)n21)c53)C(=O)NC4=O,0.9*,5.0
